Each structure is given as a SMILES string. Where “and” joins values, the source holds several entries; their conditions need not be identical. Equal entries are not always repeated. Structures can show the parent of a compound that is named as a salt. ± gives the standard deviation of the averaged measurements. In all, about 3,200 compounds were measured (“nuclei count (viability) relative to DMSO”: median about 99, lowest 2% from about 16 on). The full list was thinned out, with the lowest values kept by preference.

The experiment relates to U2OS. Briefly: nuclei count (viability) relative to DMSO (% of DMSO); higher = more viable cells. Conditions: 10 µM; 24 h. As to the method:
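Primary image-based screen in U2OS cells: compounds at 10 uM for 24 h, then a 1 h o-propargyl-puromycin (OPP) pulse, click labelling, and high-throughput microscopy. Mean cytoplasmic OPP intensity and nuclei count were normalised to DMSO wells within each plate (DMSO = 100) and averaged over triplicate plates.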
In turn, `CC(C)Cc1ccc(C(C)C(=O)NO)cc1` (configuration not stated) [Ibuproxam] had a nuclei count of 95.9.
The compound `CN(C)c1ccc(C(=C2C=CC(=[N+](C)C)C=C2)c2ccc(N(C)C)cc2)cc1` [Crystal violet] had a nuclei count of 13.
For the compound `CCOC(=O)Nc1cc(-c2ccc(C)c(NS(C)(=O)=O)c2)nn2c(C)nnc12` [Bromosporine], the nuclei count came to 74.5.
As to `CCCn1c(=O)c2[nH]c(-c3ccccc3)nc2n(CCC)c1=O` [1,3-Dipropyl-8-phenylxanthine], the nuclei count turned out to be 98.9.
`CC(C)C(=O)SCCCCCCC(=O)Nc1nc(-c2ccccc2)cs1`: the nuclei count worked out at 45.8.
With `CCOC(=O)c1cnc2c(cnn2CC)c1NN=C(C)C` [Etazolate hydrochloride], the nuclei count came to 106.
Turning to `CN1CCN(C(=O)c2nc3ccc(Cl)cc3[nH]2)CC1`, the nuclei count was found to be 88.3.
`CN1CCCN(C(=O)c2cccc(-c3ccc(/C=C4/C(=O)Nc5ccc(Cl)cc54)o3)c2)CC1` came in with a nuclei count of 6.22.
On to `Cc1[nH]c(/C=C2\C(=O)Nc3ccc(S(=O)(=O)N(C)c4cccc(Cl)c4)cc32)c(C)c1C(=O)N1CCN(C)CC1`, for which the nuclei count came to 52.4.
`CCCNC(=O)N1N=C(c2ccc(N)cc2)c2cc3c(cc2C1C)OCO3` (configuration not stated) gave a nuclei count of 93.
With `C[C@H]1O[C@@H](O[C@H]2[C@@H](O)C[C@H](O[C@H]3[C@@H](O)C[C@H](O[C@H]4CC[C@@]5(C)[C@H](CC[C@@H]6[C@@H]5C[C@@H](O)[C@]5(C)[C@@H](C7=CC(=O)OC7)CC[C@]65O)C4)O[C@@H]3C)O[C@@H]2C)C[C@H](O)[C@@H]1O` [Digoxin], the nuclei count stood at 14.3.
The compound `CCN1CCN(c2cc(-c3ccc(F)cc3)c3c(n2)CCCCCC3)CC1` [Blonanserin (Lonasen)] registered a nuclei count of 98.7.
The figure for `C[S+]([O-])c1ccc(-c2nc(-c3ccc(F)cc3)c(-c3ccncc3)[nH]2)cc1` (configuration not stated) is 96.8 and 103.
The figure for `N=C(NCCCCCCNC(=N)NC(=N)Nc1ccc(Cl)cc1)NC(=N)Nc1ccc(Cl)cc1` [Chlorhexidine] is 75.6; for `CCCCC(CC)CNC(=N)NC(=N)NCCCCCCNC(=N)NC(=N)NCC(CC)CCCC` (configuration not stated) [Alexidine dihydrochloride] it is 6.87; for `Nc1nc(OCc2cc(Br)cs2)c2[nH]cnc2n1` [Lomeguatrib] it is 102.
The figure for `COc1cccc2c1C(=O)c1c(O)c3c(c(O)c1C2=O)C[C@@](O)(C(C)=O)C[C@@H]3O[C@H]1C[C@H](N)[C@H](O)[C@H](C)O1` [Daunorubicin HCl (Daunomycin HCl)] is 10.2.
As for `CC(=O)[C@]1(O)Cc2c(O)c3c(c(O)c2[C@@H](O[C@H]2C[C@H](N)[C@H](O)[C@H](C)O2)C1)C(=O)c1ccccc1C3=O` [Idarubicin HCl], the nuclei count was 11.6.
In turn, `COc1cccc2c1C(=O)c1c(O)c3c(c(O)c1C2=O)C[C@@](O)(C(C)=O)C[C@@H]3O[C@H]1C[C@H](N)[C@H](O)[C@H](C)O1` [Daunorubicin hydrochloride] gave a nuclei count of 12.3.
Turning to `COc1cccc2c1C(=O)c1c(O)c3c(c(O)c1C2=O)C[C@@](O)(C(=O)CO)C[C@@H]3O[C@H]1C[C@H](N)[C@H](O)[C@H](C)O1` [Doxorubicin (Adriamycin)], the nuclei count was 12.7.
As to `COc1cccc2c1C(=O)c1c(O)c3c(c(O)c1C2=O)C[C@@](O)(C(=O)CO)C[C@@H]3O[C@H]1C[C@H](N)[C@H](O)[C@H](C)O1` [Doxorubicin hydrochloride], the nuclei count turned out to be 13 ± 0.18.
`COc1cccc2c1C(=O)c1c(O)c3c(c(O)c1C2=O)C[C@@](O)(C(=O)CO)C[C@@H]3O[C@H]1C[C@H](N)[C@H](O[C@@H]2CCCCO2)[C@H](C)O1` [Pirarubicin] had a nuclei count of 33.
Compound `COc1cccc2c1C(=O)c1c(O)c3c(c(O)c1C2=O)C[C@@](O)(C(=O)CO)C[C@@H]3O[C@H]1C[C@H](N)[C@@H](O)[C@H](C)O1` [Epirubicin HCl] registered a nuclei count of 13.2.
`CCCc1c(OCCCOc2ccc(OCC(=O)O)cc2)ccc(C(C)=O)c1O` had a nuclei count of 108.
As to `COc1c(OCCCN2CCOCC2)ccc2c1N=C(NC(=O)c1cnc(N)nc1)N1CCN=C21`, the nuclei count was 93.2.
`CCOC(=O)[C@H](CCc1ccccc1)N[C@H]1CS[C@H](c2cccs2)CN(CC(=O)O)C1=O` [Temocapril HCl] registered a nuclei count of 108.
In turn, `O=C(/C=C/c1c(C(=O)O)[nH]c2cc(Cl)cc(Cl)c12)Nc1ccccc1` [Gavestinel] came in with a nuclei count of 93.2.
The compound `Cn1cnc(N)c2ncnc1-2` [3-Methyladenine] registered a nuclei count of 104.
In the case of `Cn1cnc(N)c2ncnc1-2` [3-Methyladenine (3-MA)] it was 107; in that of `OCC1OC(n2cnc3c(NC4CCCC4)nc(Cl)nc32)C(O)C1O` (configuration not stated) [2-Chloro-N6-cyclopentyladenosine], 93.5; in that of `CC/C=C\C/C=C\C/C=C\C/C=C\C/C=C\C/C=C\CCC(=O)O` [Docosa-4Z,7Z,10Z,13Z,16Z,19Z-hexaenoic acid], 96.9.
As for `CCCOC(=O)c1cc(O)c(O)c(O)c1` [N-Propyl gallate], the nuclei count is 82.9.
Turning to `Cc1cc(/C(=C/Nc2ccc(Cl)cc2)C(=O)Nc2ccc(Cl)cc2)on1`, the nuclei count is 102.
For `Cc1sc(N)c(C(=O)c2cccc(C(F)(F)F)c2)c1C`, the nuclei count is 107.
Compound `N[C@H](C(=O)O)[C@H](OCc1ccccc1)C(=O)O` (racemic) registered a nuclei count of 89.6.
`CC(C)NCCN(C(C)C)S(=O)(=O)c1ccc(Cl)cc1Cl` yielded a nuclei count of 79.5.
In the case of `CCCCCS(=O)(=O)CCCCCCCCCCn1c(-c2ccc(O)cc2)c(C)c2cc(O)ccc21` it was 105.
In the case of `CN(CCOc1ccc(C[C@H](Nc2ccccc2C(=O)c2ccccc2)C(=O)O)cc1)c1ccccn1` it was 104.
As for `CC1(C)OC2=C(C(=O)c3ccccc3C2=O)[C@H](NCc2ccccc2)[C@@H]1O`, the nuclei count is 14.7.
The figure for `CC1(C)S[C@@H]2[C@H](NC(=O)Cc3ccccc3)C(=O)N2[C@H]1C(=O)O` [Benzylpenicillin sodium] is 98.6; for `CC1(C)S[C@@H]2[C@H](NC(=O)Cc3ccccc3)C(=O)N2[C@H]1C(=O)O` [Benzathine benzylpenicillin] it is 81.7.
The figure for `Cc1cc(C(=O)NNCc2ccccc2)no1` [Isocarboxazid] is 109.
In the case of `C[C@H]1COC2(CCN(c3nc(=O)c4cc(C(F)(F)F)cc([N+](=O)[O-])c4s3)CC2)O1` (racemic) [BTZ043 racemate], the nuclei count worked out at 101.
Compound `Cc1nnc(-c2ccc3occ(-c4ccc([S+](C)[O-])cc4)c3c2)o1` (configuration not stated) showed a nuclei count of 112.
As to `COc1c(C)cnc(Cn2cnc3c(Cl)nc(N)nc32)c1C`, the nuclei count was determined as 49.7.
The figure for `Cc1cn(CCN2CCN(c3ccccc3-c3cc(C#N)cc(C(=O)NCCCN4CCCC4)c3)CC2)c2ccccc12` is 22.8; for `O=C(Nc1cc(C(F)(F)F)cc(C(F)(F)F)c1)c1cc(Cl)ccc1O` it is 78.7; for `CC(C)C[C@H](NC(=O)N1CCCCCC1)C(=O)N[C@H](Cc1cn(C)c2ccccc12)C(=O)N[C@H](Cc1ccccn1)C(=O)O` it is 100.
As for `O=C1c2ccccc2C(=O)c2c(NCCc3ccc(O)cc3)ccc(NCCc3ccc(O)cc3)c21`, the nuclei count came out at 97.1.
In the case of `O=C1c2c(O)ccc(O)c2C(=O)c2c(NCCNCCO)ccc(NCCNCCO)c21` [Mitoxantrone dihydrochloride] it was 15.5; in that of `C[N+](C)([O-])CCNc1ccc(NCC[N+](C)(C)[O-])c2c1C(=O)c1c(O)ccc(O)c1C2=O` [Banoxantrone dihydrochloride], 51.2; in that of `Nc1[nH]nc2nc3ccccc3nc12`, 98.5.
In turn, `Nc1ccc(-c2ccc3ncc4ccc(=O)n(-c5cccc(C(F)(F)F)c5)c4c3c2)cn1` [Torin 2] gave a nuclei count of 27.7 ± 1.8.
In turn, `CCC(=O)N1CCN(c2ccc(-n3c(=O)ccc4cnc5ccc(-c6cnc7ccccc7c6)cc5c43)cc2C(F)(F)F)CC1` [Torin 1] yielded a nuclei count of 80.4.
Turning to `COc1ccc(-c2ccc3ncc4c(c3c2)n(-c2ccc(N3CCNCC3)c(C(F)(F)F)c2)c(=O)n4C)cn1`, the nuclei count worked out at 16.4 ± 5.4.
The compound `O=C1[C@@H]2[C@H]3CC[C@H](C3)[C@@H]2C(=O)N1C[C@@H]1CCCC[C@H]1CN1CCN(c2nsc3ccccc23)CC1` [Lurasidone HCl] had a nuclei count of 102.
Regarding `CCN1CCN(c2ccc(Nc3cc(N(C)C(=O)Nc4c(Cl)c(OC)cc(OC)c4Cl)ncn3)cc2)CC1`, the nuclei count is 96.4.
The compound `CC(C)[C@H](NS(=O)(=O)c1ccc(-c2ccc(Br)cc2)cc1)C(=O)O` came in with a nuclei count of 97.3.
As to `CC1(C)C[C@@H]1C(=O)N/C(=C\CCCCSC[C@H](N)C(=O)O)C(=O)O` [Cilastatin], the nuclei count is 91.5.
Consider `CC1(C)C[C@@H]1C(=O)N/C(=C\CCCCSC[C@H](N)C(=O)O)C(=O)O` [Cilastatin sodium], for which the nuclei count was 96.7.
Regarding `COC1=CC(c2cc3ccccc3[nH]2)=N/C1=C\c1[nH]c(C)cc1C` [Obatoclax mesylate (GX15-070)], the nuclei count was 45.5.
On to `CC[C@]1(O)C[C@H]2CN(CCc3c([nH]c4ccccc34)[C@@](C(=O)OC)(c3cc4c(cc3OC)N(C=O)[C@H]3[C@@](O)(C(=O)OC)[C@H](OC(C)=O)[C@]5(CC)C=CCN6CC[C@]43[C@@H]65)C2)C1` [Vincristine sulfate], for which the nuclei count came to 17.8.
The compound `CC[C@]1(O)C[C@@H]2CN(CCc3c([nH]c4ccccc34)[C@@](C(=O)OC)(c3cc4c(cc3OC)N(C)[C@H]3[C@@](O)(C(=O)OC)[C@H](OC(C)=O)[C@]5(CC)C=CCN6CC[C@]43[C@@H]65)C2)C1` [Vinblastine] came in with a nuclei count of 100.
In the case of `CC[C@]1(O)C[C@H]2CN(CCc3c([nH]c4ccccc34)[C@@](C(=O)OC)(c3cc4c(cc3OC)N(C=O)[C@H]3[C@@](O)(C(=O)OC)[C@H](OC(C)=O)[C@]5(CC)C=CCN6CC[C@]43[C@@H]65)C2)C1` [Vincristine], the nuclei count was determined as 18.1.
As for `CCC1=C[C@@H]2CN(C1)Cc1c([nH]c3ccccc13)[C@@](C(=O)OC)(c1cc3c(cc1OC)N(C)[C@H]1[C@@](O)(C(=O)OC)[C@H](OC(C)=O)[C@]4(CC)C=CCN5CC[C@]31[C@@H]54)C2` [Vinorelbine (Navelbine)], the nuclei count came out at 16.1.
In the case of `CC[C@]12C=CCN3CC[C@@]4(c5cc([C@@]6(C(=O)OC)C[C@@H]7C[C@@H](C(C)(F)F)CN(Cc8c6[nH]c6ccccc86)C7)c(OC)cc5N(C)[C@H]4[C@@](O)(C(=O)OC)[C@@H]1OC(C)=O)[C@@H]32` [Vinflunine Tartrate], the nuclei count was 14.1.
With `CC[C@]1(O)C[C@@H]2CN(CCc3c([nH]c4ccccc34)[C@@](C(=O)OC)(c3cc4c(cc3OC)N(C)[C@H]3[C@@](O)(C(=O)OC)[C@H](OC(C)=O)[C@]5(CC)C=CCN6CC[C@]43[C@@H]65)C2)C1` [Vinblastine sulfate], the nuclei count was found to be 16.8.

Values taken from the supplement of paper PMC8183993.
